Assay results: PubChem BioAssay (Tox21)
Active and inactive are the calls of the source. The call rests on the fitted dose curve; in most records, active means well fitted curve in the direction sought with a large enough effect in the repeat runs; inconclusive means weak or mixed curves; inactive means flat fitted curve, though single readings scatter.

Assay: qHTS assay to test for compound auto fluorescence at 590 nm (red) in HEK293 cells (AID 720679)
Conditions: red autofluorescence 540/590 nm; series mostly up to 91.3 µM
Summary of the method: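 HEK293 cells (2,000/well, medium with 10% dialyzed FBS) attached for 4-5 hr at 37C, received 23 nL compound and were incubated overnight at 37C, 5% CO2. Red fluorescence was then read at 540/590nm Ex/Em, referenced to Rose Bengal sodium.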

Row | Structure (SMILES) | outcome
1 | CCCCNCCCC | inactive
2 | NCCCN1CCN(CCCN)CC1 | inactive
3 | O=c1[nH]cnc2c1ncn2[C@@H]1O[C@H](CO)[C@@H](O)[C@H]1O | inactive
4 | FC(F)(F)C(F)(F)C(F)(F)C(F)(F)C(F)(F)C(F)(F)C(F)(F)C(F)(F)Br | inactive
5 | C=CCCCCCCCCO | inactive
6 | CC1(C)S[C@@H]2[C@H](NC(=O)C(C(=O)O)c3ccccc3)C(=O)N2[C@H]1C(=O)O (some centres not stated) | inactive
7 | CCCCCCCCCC#N | inactive
